Results as given in the supplement of paper PMC11732987, “Enantioselective OTUD7B fragment discovery through chemoproteomics screening and high-throughput optimisation” (Communications Chemistry, 2025).

Legend:
Assay in all cases: log2 ratio of Biotin-Ahx-Ub-VS probe labelling (fragment/DMSO); higher = less target engagement (more negative = stronger competition), active = hit call of the paper (q ≤ 0.05, log2 ratio ≤ -1)
Conditions in all cases: compound concentration: 200 uM; treatment time: 3 h
USP34 = USP34 (UniProt Q70CQ2)
Chain of USP34 (Q70CQ2 whole entry, the tested form may be a part): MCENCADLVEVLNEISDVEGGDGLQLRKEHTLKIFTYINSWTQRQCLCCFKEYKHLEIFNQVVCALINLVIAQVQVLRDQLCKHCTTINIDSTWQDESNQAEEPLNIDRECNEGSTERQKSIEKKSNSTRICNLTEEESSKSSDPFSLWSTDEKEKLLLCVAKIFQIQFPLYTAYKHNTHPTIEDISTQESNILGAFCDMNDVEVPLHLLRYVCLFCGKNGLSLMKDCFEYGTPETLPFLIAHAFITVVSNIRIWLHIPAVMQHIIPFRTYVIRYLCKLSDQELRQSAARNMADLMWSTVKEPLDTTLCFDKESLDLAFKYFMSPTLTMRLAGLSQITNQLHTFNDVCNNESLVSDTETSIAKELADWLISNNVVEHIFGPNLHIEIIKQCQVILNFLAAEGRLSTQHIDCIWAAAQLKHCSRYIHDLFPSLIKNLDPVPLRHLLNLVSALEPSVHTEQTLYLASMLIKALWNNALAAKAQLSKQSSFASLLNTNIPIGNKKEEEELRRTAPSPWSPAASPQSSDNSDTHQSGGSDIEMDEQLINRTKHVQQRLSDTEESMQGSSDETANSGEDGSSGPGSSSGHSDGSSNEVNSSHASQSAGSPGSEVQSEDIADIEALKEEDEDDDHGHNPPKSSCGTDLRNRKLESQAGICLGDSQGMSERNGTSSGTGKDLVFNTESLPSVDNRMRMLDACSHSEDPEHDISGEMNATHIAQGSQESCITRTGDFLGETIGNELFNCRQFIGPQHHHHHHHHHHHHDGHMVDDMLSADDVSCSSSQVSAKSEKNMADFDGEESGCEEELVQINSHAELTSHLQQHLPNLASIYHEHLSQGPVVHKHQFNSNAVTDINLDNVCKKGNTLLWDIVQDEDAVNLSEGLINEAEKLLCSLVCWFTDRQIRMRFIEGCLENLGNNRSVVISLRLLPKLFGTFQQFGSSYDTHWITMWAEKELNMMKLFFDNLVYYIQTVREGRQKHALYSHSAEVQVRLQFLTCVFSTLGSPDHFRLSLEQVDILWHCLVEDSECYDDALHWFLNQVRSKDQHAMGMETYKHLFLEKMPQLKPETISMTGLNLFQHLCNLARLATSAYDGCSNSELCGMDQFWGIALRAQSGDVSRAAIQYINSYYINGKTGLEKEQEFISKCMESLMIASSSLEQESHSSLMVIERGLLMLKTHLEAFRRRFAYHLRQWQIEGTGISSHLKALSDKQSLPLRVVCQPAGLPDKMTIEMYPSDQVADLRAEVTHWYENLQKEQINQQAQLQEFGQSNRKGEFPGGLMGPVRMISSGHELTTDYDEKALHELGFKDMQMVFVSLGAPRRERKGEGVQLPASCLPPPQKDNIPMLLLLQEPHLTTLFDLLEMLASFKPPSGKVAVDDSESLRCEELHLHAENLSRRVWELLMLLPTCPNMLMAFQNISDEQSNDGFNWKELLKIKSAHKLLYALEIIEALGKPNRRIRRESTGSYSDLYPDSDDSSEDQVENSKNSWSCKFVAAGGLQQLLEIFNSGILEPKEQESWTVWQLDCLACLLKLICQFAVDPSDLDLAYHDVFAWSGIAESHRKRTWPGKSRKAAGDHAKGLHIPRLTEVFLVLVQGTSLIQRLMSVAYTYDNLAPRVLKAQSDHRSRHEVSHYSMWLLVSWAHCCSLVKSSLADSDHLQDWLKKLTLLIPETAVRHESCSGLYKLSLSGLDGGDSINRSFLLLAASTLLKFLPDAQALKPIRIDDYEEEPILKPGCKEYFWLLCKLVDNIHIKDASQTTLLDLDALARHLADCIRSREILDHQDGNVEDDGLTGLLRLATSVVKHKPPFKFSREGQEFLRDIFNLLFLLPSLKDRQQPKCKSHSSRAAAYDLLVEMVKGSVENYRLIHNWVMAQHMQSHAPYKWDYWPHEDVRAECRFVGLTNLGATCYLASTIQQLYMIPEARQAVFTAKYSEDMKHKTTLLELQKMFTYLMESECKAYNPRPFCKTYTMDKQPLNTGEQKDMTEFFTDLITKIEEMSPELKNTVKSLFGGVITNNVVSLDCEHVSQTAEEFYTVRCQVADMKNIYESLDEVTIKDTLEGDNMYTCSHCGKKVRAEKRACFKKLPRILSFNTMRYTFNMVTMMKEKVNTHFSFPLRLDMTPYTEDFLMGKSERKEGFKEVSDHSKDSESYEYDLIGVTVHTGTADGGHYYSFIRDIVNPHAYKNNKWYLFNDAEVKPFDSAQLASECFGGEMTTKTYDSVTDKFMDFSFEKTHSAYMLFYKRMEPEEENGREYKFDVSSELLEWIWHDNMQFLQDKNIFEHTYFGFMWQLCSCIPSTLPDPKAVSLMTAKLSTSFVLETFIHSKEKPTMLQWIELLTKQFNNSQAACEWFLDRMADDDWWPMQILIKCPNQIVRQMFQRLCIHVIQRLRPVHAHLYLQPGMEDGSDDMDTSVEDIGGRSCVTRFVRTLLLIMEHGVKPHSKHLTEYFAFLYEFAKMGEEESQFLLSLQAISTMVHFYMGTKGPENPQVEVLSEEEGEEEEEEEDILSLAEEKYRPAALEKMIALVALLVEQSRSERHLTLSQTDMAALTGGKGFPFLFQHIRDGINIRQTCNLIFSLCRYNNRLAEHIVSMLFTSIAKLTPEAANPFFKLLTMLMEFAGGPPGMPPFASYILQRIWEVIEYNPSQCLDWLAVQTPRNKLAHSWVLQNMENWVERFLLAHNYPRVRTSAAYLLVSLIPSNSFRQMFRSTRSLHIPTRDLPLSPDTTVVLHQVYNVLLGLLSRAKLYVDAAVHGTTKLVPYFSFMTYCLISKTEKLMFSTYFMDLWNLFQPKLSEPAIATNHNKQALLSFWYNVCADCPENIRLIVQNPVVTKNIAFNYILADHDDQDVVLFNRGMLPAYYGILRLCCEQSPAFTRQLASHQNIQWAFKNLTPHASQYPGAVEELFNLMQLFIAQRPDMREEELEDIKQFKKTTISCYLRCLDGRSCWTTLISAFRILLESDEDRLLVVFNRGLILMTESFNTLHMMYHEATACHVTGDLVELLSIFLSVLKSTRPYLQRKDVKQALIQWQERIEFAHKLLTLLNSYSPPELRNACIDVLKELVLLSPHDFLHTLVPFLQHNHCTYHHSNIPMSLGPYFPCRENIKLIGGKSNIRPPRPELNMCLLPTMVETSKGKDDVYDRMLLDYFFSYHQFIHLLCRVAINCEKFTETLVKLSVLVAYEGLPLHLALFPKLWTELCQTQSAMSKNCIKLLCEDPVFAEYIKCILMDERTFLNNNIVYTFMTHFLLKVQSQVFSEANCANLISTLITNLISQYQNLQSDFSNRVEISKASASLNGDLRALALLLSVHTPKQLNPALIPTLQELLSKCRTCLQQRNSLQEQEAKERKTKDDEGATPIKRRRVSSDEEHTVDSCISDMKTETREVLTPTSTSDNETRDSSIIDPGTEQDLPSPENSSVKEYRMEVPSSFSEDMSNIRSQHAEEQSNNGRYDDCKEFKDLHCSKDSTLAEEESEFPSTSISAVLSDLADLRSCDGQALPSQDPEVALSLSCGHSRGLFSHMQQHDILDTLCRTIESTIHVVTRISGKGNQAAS
Summary of the method: (§1)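 Global-median-normalised Spectronaut label-free quantities were compared by unpaired t-test, and values are average log2 ratios of fragment over vehicle. Only proteins with ≥2 unique peptides were used. HEK293T lysate (495 µg per sample) was treated in triplicate with fragment at 200 µM or vehicle for 3 h and then with Biotin-Ahx-Ub-VS at 0.5 µM final for 1 h. Labelled DUBs were then NeutrAvidin-enriched, digested with LysC and trypsin, and run by diaPASEF LC-MS/MS.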

USP36 = target: T1, USP36 (UniProt Q9P275)
T1 sequence (whole entry): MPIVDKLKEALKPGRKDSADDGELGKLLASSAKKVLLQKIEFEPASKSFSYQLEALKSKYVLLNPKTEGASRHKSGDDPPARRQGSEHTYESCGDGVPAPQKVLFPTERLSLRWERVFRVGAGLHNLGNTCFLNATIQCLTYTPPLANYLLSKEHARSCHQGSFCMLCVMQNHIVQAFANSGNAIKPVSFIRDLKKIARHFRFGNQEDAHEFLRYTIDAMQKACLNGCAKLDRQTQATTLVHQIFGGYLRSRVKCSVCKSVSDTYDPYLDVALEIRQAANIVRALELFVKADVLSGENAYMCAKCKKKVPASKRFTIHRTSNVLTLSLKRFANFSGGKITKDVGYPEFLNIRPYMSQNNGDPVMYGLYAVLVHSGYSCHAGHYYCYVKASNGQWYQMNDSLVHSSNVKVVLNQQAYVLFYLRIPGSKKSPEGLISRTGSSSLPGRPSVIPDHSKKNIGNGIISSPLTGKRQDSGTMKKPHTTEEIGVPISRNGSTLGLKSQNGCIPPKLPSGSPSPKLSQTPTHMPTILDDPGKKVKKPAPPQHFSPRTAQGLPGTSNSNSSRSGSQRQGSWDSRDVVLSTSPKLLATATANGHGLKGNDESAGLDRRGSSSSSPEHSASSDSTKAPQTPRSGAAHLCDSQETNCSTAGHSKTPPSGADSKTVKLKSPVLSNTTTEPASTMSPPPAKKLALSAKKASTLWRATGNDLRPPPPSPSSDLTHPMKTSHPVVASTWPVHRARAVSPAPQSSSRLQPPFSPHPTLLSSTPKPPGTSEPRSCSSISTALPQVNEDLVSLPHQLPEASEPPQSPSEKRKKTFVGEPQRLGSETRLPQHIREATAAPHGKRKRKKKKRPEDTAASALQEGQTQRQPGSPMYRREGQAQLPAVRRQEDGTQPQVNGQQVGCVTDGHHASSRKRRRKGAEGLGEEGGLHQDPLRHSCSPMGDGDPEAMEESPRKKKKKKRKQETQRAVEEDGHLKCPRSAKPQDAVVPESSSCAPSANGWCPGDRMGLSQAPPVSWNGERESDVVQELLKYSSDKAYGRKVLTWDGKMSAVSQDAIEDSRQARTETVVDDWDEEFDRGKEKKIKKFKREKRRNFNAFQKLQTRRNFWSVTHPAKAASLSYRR
Summary of the method: as §1

USP38 = target: T2, USP38 (UniProt Q8NB14)
T2 sequence (whole entry): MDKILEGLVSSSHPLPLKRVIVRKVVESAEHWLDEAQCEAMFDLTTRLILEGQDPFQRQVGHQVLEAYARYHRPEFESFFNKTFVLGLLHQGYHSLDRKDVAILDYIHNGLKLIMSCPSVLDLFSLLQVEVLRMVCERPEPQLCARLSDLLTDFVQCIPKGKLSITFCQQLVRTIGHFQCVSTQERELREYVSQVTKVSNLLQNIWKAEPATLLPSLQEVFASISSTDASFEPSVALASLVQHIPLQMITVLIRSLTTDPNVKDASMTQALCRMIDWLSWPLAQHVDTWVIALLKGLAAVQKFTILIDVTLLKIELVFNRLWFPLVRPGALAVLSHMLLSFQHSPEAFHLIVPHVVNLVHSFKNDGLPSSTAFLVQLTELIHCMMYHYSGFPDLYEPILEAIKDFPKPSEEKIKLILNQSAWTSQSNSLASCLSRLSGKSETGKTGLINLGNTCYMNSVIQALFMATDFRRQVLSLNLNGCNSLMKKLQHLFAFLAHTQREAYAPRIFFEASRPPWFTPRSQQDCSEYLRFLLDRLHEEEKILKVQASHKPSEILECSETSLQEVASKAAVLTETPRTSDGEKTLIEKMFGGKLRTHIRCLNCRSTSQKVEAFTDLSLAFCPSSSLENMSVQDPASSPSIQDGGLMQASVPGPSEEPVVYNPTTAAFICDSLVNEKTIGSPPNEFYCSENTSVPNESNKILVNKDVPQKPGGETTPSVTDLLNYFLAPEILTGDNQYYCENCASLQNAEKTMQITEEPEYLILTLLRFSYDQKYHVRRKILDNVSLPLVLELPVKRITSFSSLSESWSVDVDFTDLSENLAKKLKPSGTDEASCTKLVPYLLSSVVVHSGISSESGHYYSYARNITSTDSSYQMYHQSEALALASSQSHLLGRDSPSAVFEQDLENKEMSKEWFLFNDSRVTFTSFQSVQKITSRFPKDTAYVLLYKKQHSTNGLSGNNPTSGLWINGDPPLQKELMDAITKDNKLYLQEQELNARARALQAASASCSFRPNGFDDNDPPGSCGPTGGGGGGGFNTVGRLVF
Summary of the method: as §1

USP39 = target: T3, USP39 (UniProt Q53GS9)
T3 sequence (whole entry): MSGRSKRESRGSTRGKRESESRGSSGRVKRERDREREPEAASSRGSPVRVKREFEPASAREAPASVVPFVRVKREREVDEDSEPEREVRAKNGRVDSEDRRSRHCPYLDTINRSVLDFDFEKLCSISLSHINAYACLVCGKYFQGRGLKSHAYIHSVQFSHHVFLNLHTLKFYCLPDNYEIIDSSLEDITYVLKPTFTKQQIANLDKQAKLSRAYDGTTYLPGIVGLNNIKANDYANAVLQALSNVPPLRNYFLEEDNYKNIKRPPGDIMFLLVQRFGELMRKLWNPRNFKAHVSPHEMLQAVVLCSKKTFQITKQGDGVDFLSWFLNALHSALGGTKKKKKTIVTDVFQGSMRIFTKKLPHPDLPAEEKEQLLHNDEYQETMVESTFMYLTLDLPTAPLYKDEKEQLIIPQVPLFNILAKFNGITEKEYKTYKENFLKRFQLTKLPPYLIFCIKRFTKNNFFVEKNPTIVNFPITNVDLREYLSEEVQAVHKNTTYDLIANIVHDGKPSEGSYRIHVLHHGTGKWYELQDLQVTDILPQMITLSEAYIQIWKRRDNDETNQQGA
Summary of the method: as §1

USP4 = target: T4, USP4 (UniProt Q13107)
T4 sequence (whole entry): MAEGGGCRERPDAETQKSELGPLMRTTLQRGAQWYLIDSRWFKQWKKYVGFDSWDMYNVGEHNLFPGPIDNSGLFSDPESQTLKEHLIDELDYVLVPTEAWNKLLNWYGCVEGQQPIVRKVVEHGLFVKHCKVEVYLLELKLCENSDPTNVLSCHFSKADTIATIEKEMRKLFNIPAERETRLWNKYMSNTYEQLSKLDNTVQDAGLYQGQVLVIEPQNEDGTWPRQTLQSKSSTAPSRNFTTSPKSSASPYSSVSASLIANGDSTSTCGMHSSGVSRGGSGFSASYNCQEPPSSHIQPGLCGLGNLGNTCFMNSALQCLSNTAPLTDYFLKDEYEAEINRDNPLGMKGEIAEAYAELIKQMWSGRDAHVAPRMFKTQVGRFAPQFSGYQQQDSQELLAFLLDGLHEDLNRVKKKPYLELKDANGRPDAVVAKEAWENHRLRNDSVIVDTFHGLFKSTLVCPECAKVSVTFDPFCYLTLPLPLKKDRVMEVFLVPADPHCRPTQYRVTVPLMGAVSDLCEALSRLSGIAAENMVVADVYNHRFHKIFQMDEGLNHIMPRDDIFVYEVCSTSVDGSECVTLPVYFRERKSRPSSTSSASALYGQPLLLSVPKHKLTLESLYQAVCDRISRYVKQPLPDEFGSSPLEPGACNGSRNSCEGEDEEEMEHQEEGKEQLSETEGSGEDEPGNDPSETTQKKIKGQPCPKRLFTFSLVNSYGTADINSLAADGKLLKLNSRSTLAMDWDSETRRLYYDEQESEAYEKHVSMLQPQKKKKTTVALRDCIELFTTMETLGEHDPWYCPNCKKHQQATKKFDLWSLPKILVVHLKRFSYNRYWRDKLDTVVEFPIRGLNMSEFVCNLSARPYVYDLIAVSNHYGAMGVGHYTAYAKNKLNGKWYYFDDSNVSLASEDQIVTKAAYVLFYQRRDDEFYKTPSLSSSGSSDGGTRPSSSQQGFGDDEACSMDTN
Summary of the method: as §1

Measured: log2 ratio of Biotin-Ahx-Ub-VS probe labelling

Cc1cccc(NC(=O)[C@@H]2CCCN2C(=O)CCl)n1
inactive: USP34 0.0425 | USP36 -0.0946 | USP38 -0.0719 | USP39 0.179 | USP4 -0.0817
